# Source: PubChem BioAssay
# AI-2 QS modul: Vibrio harveyi AI-2 quorum sensing modulators, primary screen, JMH597 strain, luminescence/OD600 ratio. activity change, % at 7.5 µM. 0.4% of 300,000 active. Vibrio harveyi JMH597 AI-2 luminescence/OD600 ratio, 9 h; hits give low values; strain lacks LuxN and CqsS sensors; 0 = neutral-control median; in the data active = activity change below about -75%, passing the limit was not always enough;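 also: luminescence divided by OD600 gain over 9 h not by final OD600 alone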
# CHT block: inhibitors of human choline transporter CHT; CHT-expressing cells, membrane potential dye, choline response; hits give low values; 0.86% of 310,000 active; High affinity choline transporter 1 (Homo sapiens), Q9GZV3; B-score at 10 µM;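 active = B-score over 3 SD under the library average, and starting fluorescence ratio not unusually high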;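 also: choline stimulus applied at its EC90 after an EC20 pre-addition; B-score computed on integrated fluorescence ratio after choline addition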
# VLA-4 inh: inhibition in human VLA-4 binding assay, primary screen, VLA-4 allosteric modulator project, MLPCN library, flow cytometry, VLA-4 expressing cells | inhibition, % (about 7 µM as worked out from the volumes in the protocol) | Integrin alpha-4 (Homo sapiens), P13612 | 0.2% of 330,000 active | ligand binding flow cytometry | AID 2557, 2010; in the data active = inhibition above about 50%
# Target sequence (P13612 whole entry, looked up): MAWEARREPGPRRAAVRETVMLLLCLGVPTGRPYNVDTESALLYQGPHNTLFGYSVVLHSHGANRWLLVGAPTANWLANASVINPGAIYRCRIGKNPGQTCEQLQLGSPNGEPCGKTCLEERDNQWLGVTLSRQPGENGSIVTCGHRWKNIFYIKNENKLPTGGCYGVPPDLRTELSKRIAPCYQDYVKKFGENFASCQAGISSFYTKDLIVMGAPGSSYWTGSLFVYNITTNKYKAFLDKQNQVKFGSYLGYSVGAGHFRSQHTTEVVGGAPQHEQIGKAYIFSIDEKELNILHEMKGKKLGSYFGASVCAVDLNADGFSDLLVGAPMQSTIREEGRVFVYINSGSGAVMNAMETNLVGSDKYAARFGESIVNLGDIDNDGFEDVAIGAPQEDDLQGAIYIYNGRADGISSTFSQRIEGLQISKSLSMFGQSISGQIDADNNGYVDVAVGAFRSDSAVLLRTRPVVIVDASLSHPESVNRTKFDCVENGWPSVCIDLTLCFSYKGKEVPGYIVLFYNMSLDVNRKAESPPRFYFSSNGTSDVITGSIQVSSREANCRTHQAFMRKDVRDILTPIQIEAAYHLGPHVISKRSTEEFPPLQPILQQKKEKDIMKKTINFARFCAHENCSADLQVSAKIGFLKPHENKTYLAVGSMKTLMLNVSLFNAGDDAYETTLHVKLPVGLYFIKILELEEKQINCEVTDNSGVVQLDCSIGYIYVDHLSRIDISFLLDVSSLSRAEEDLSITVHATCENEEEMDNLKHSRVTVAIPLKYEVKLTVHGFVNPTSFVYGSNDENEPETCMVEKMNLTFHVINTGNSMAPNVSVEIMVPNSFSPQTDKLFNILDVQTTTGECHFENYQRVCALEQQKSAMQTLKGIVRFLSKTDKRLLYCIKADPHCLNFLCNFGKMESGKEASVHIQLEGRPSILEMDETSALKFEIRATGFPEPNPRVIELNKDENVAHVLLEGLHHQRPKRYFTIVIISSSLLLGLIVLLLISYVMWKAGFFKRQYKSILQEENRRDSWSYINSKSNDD
# Platelet DG rel: inhibitors of platelet dense granule secretion, primary screen, cell-based, MLPCN, human platelets; human platelet-rich plasma, SFLLRN dense granule ATP release, luminescence; inhibition, %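 (compounds screened at 7.5 µM in platelet-rich plasma)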; 0.22% of 300,000 active; AID 1663, 2009;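 active = mean replicate score, as percent of positive control, at or above 50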
# HIF activator: HIF pathway transcriptional activators, primary screen, cell-based, U2OS HRE-luciferase, luminescence | 0.32% of 300,000 active | activation, % at 7.5 µM (by protocol) | U2OS HRE-luciferase reporter; normalized: DMSO 0%, desferrioxamine 100%;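 active = mean activation of at least 10% of the iron chelator positive control signal, with at least half of replicates also reaching 10%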
# CHT PAM: CHT positive allosteric modulators, primary screen, cell-based, membrane potential dye, choline EC20; High affinity choline transporter 1 (Homo sapiens), Q9GZV3; CHT-expressing cells; hits give high values; LV-AA mutant CHT in HEK293 cells; B-score at 10 µM; 0.49% of 310,000 active; AID 488977, 2010;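 active = initial fluorescence not abnormally high and integrated response B-score, plate-corrected, over 3 SD above library mean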
# VLA-4 allo CP: retest of VLA-4 allosteric modulators, confirmation, cell-based, cherry-picked plates, U937, HUTS-21 LIBS antibody | 2% of 1,300 active | U937 cells, HUTS-21 LIBS mAb binding, flow cytometry; LDV ligand present at threefold Kd | inhibition, % at 6.7 µM | shares compounds with VLA-4 inh; in the data active = inhibition above about 40%;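 also: 0% = ligand without compound and 100% = no ligand background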
# * marks the source's active call; other numbers are inactive results; i = inactive; . = no result given. Sampled rows, rich in hits. Any-hit rate of the full collection: about 2.2%.
SMILES,AI-2 QS modul,CHT block,VLA-4 inh,Platelet DG rel,HIF activator,CHT PAM,VLA-4 allo CP
Cc1ccc(CN2CCC(n3nccc3NC(=O)CCOc3ccccc3)CC2)cc1C,5.3,i,105.9*,1.1,-0.4,i,2.1
O=c1cc(C(F)(F)F)nc(-n2[nH]c3c(c2=O)CCCC3)[nH]1,29.4,i,49.7*,-2.0,-0.1,i,-4.9
O=C(COc1ccccc1)N1CCN(C(=O)COc2ccccc2)CC1,16.2,i,4.1,-16.5,-0.1,i,.
Cc1nnc(NC(=O)CSc2ccc3nnc(-c4cccnc4)n3n2)s1,14.1,i,54.5*,0.3,0.2,i,3.3
Cc1ccccc1-n1nnnc1SCC(N)=O,-5.0,i,14.7,-8.2,-0.9,i,.
COc1cc(OC)cc(C(=O)NC(C(=O)N2CCc3ccccc3C2)C(C)C)c1 (centres undefined),29.1,i,49.8*,-1.5,-0.7,i,5.4
COCCNC(=O)/C(C#N)=C/c1cccc(/C=C(\C#N)C(=O)NCCOC)c1,-9.0,i,50.4*,-6.1,-0.3,i,21.1
Cc1nn(Cc2ccc(F)cc2)c(Cl)c1/C=N/NC(=O)c1ccccc1,17.8,i,7.6,0.3,0.5,i,.
Nc1ncnc(Nc2ccccc2)n1,-4.2,i,54.5*,-3.7,0.2,i,-4.9
O=C(NC(=S)NCc1ccc(-c2nc3ccccc3s2)cc1)c1ccco1,2.6,i,44.8,-2.0,1.0,i,2.1
O=C1C(NS(=O)(=O)c2cccs2)=C(N2CCN(c3cccc(C(F)(F)F)c3)CC2)C(=O)c2ccccc21,17.8,i,7.7,11.6,-0.3,i,.
C[C@@H](NC(=O)[C@@H]1Cc2ccccc2CN1C(=O)OC(C)(C)C)C(=O)NC1CCCC1,33.7,i,4.3,6.0,.,i,.
CCOC(=O)C1CCCN(C2CC(=O)N(c3cccc(C(F)(F)F)c3)C2=O)C1 (centres undefined),23.7,i,-11.1,-3.1,0.0,i,0.0
Cc1ccsc1CNC1CCCCC1,-9.0,i,7.9,0.5,0.0,i,.
C=CCNc1nc(C(F)(F)F)nc2c1nnn2Cc1ccccc1Cl,.,i,70.0*,5.2,-0.4,i,-8.6
CCCn1c(SCC(=O)NC)nc2sc3c(c2c1=O)CCC3,25.2,i,57.2*,1.7,-2.0,i,5.4
COc1ccc(C(=O)N/N=C/c2sc(N3CCOCC3)nc2-c2ccccc2)cc1OC,20.0,i,-2.6,12.8,-0.4,i,.
CCOP(=O)(OCC)C(NC(=O)Nc1ccccc1)c1ccccc1 (centres undefined),1.5,i,-7.0,-3.9,-0.3,i,.
N#CC(C#N)=C1C=CC=CN1/C(=C\c1ccco1)C(=O)c1ccc(-c2ccccc2)cc1,.,i,49.6*,.,.,i,11.8
COc1ccccc1NC(=O)C(C)Sc1nc(-c2ccccc2)cn1N (centres undefined),.,.,0.1,.,.,.,.
N#CC1=C(S)N=C(N)C(c2nc(-c3ccccc3)cs2)C12CCCC2 (centres undefined),13.9,i,91.3*,8.6,0.2,i,-1.6
O=C(/C=C\c1ccccc1)NCC(=O)N/N=C/c1ccc(O)cc1O,20.8,i,25.6,-6.0,0.0,i,.
COCCSc1ccccc1C(=O)N1CCN(Cc2ccccc2)CC1,16.0,i,-7.7,-2.7,-0.6,i,.
CCc1nnc(NS(=O)(=O)c2ccc(NCc3cc(Cl)cc(Cl)c3O)cc2)s1,0.0,i,-2.4,-1.2,-0.4,i,.
O=C(c1ccc(Br)cc1)c1cc([N+](=O)[O-])ccc1N1CCOCC1,20.8,i,5.4,1.3,0.8,i,17.0
SMILES,AI-2 QS modul,CHT block,VLA-4 inh,Platelet DG rel,HIF activator,CHT PAM,VLA-4 allo CP
O=C(Nc1ccccc1)c1cc(S(=O)(=O)N2CCCCC2)ccc1N1CCOCC1,.,.,18.6,.,.,.,-0.2
CCOc1ccc(N(Cc2ccc(OC)c(OC)c2)C(=O)c2ccco2)cc1,-0.7,i,67.8*,0.0,0.1,i,8.2
Cc1cc(C)n(-c2nc(NCC(C)O)c3c4c(sc3n2)COC(C)(C)C4)n1 (centres undefined),-0.2,i,-1.5,0.1,0.9,i,.
CCCNC(=O)CN(C1CCCCC1)S(C)(=O)=O,40.3,i,91.0*,-63.0,-0.4,i,9.0
O=C1NC(=O)/C(=C/c2cccc(O)c2)N1,23.7,i,47.1,7.4,0.2,i,-2.8
CCOC(=O)c1sc2nc(C)nc(SCC(=O)N(C)C3CCS(=O)(=O)C3)c2c1C (centres undefined),15.7,i,42.5,1.5,0.0,i,-10.2
Cc1cc(C)n(-c2nc(NC(C)(C)C)nc(NC(C)(C)C)n2)n1,14.5,i,3.8,4.0,-0.5,i,.
COC(=O)c1c(C)[nH]c(C(=O)C(C)OC(=O)C2CC2)c1C (centres undefined),.,.,0.1,.,.,.,-4.2
Cc1cc(C)c(OCC(=O)N(Cc2ccccc2)C2CCS(=O)(=O)C2)c(C)c1 (centres undefined),14.4,i,2.7,5.8,-0.4,i,.
Cn1c(=O)oc2cc(S(=O)(=O)Nc3ccc(Cl)cc3)ccc21,35.7,i,0.8,-3.1,0.8,i,.
COC(=O)c1c(C)[nH]c(C(=O)C(C)OC(=O)c2ccco2)c1C (centres undefined),.,.,-24.5,.,.,.,9.0
Cc1ccc(S(=O)(=O)CCC(=O)Nc2ccccc2Br)cc1,13.3,i,2.9,0.9,-0.9,i,.
CCN(C(=O)CSc1nc(C)nc2sc(C)c(C)c12)C1CCS(=O)(=O)C1 (centres undefined),.,.,46.2,.,.,.,.
CC(=O)Nc1ccc(NC(=O)CC(NC(=O)c2ccccc2)c2ccccc2)cc1 (centres undefined),28.0,i,10.3,-5.3,-1.0,i,.
COC(=O)CSc1ccnc2cc(Cl)ccc12,-1.7,i,4.1,-1.0,0.4,i,.
COc1ccccc1CNC(=O)c1cc2c(=O)[nH]c3ccccc3c2n1C,14.3,i,-1.3,-5.0,-0.5,i,.
